We go through seven compounds from PubChem BioAssay (NCATS).

Assay [1] can be described thus: Quantitative highthroughput screen to assess conditional lethalithy of NOMO1 cells grown in RPMI1640 with untreated serum (RPMI+s) (AID 1963876). Further: nearly all actives have a fitted effect of over 35% in size. Further: potency means the concentration at half of the fitted maximal effect.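 On viability: 100% = DMSO wells and 0% = empty wells without cells.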 In a few lines:
(§1)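 Each medium arm—HPLM with 10% dialyzed FBS, or RPMI1640 with 5 mM glucose and 10% untreated or dialyzed FBS—was screened against an 11-point, 3-fold compound titration for 48 h at 37 °C, with CellTiter-Glo luminescence as endpoint.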

Assay [2] in a line: Quantitative highthroughput screen to assess conditional lethalithy of NOMO1 cells grown in RPMI1640 with dialyzed fetal bovine serum (RPMI+ds) (AID 1963877). Further: nearly all actives have a fitted effect of over 30% in size. Further: potency means the concentration at half of the fitted maximal effect.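 On viability: series mostly up to about 46 µM; 100% = DMSO control wells and 0% = empty wells.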 In a few lines:
as §1

Assay [3] can be described thus: Quantitative highthroughput screen to assess conditional lethalithy of NOMO1 cells grown in Human Plasma-Like Medium with dialyzed fetal bovine serum (HPLM+ds) (AID 1963878). Further: nearly all actives have a fitted effect of over 35% in size. Further: potency means the concentration at half of the fitted maximal effect.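 On viability: 100% = DMSO wells and 0% = empty wells on each plate.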 In a few lines:
as §1

Assay [4] in a line: Quantitative highthroughput screen to assess conditional lethalithy of SEM cells grown in Human Plasma-Like Medium with dialyzed fetal bovine serum (HPLM+ds) (AID 1963882). Further: nearly all actives have a fitted effect of over 35% in size. Further: potency means the concentration at half of the fitted maximal effect. On viability: series mostly up to about 46 µM. The method, boiled down:
as §1

The nature of assay [5]: Quantitative highthroughput screen to assess conditional lethalithy of P12 Ichikawa cells grown in RPMI1640 with dialyzed fetal bovine serum (RPMI+ds) (AID 1963880). Further: nearly all actives have a fitted effect of over 35% in size. Further: potency means the concentration at half of the fitted maximal effect.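 On viability: 100% = DMSO wells and 0% = empty wells on each plate.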 The settings on record: Potency: P12-Ichikawa viability. In a few lines: as §1
The nature of assay [6]: Quantitative highthroughput screen to assess conditional lethalithy of P12 Ichikawa cells grown in RPMI1640 with untreated serum (RPMI+s) (AID 1963881). Further: nearly all actives have a fitted effect of over 35% in size. Further: potency means the concentration at half of the fitted maximal effect.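 On viability: series mostly up to about 46 µM; 100% = DMSO wells and 0% = empty wells without cells.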 To be noted: Potency: viability. The method, boiled down:
as §1

Assay [7] in a line: Quantitative highthroughput screen to assess conditional lethalithy of SEM cells grown in RPMI1640 with unreated serum (RPMI+s) (AID 1963883). In a few lines:
as §1

Assay [8] can be described thus: Quantitative highthroughput screen to assess conditional lethalithy of SEM cells grown in RPMI1640 with dialyzed fetal bovine serum (RPMI+ds) (AID 1963884). The method, boiled down:
as §1

The nature of assay [9]: Cellular viability qHTS for adrenocortical cancer (ACC) cell line SW-13 (AID 1963989). Further: nearly all actives have a fitted effect of over 65% in size. Further: potency means the concentration at half of the fitted maximal effect.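 On activity (max response): cells grown in serum-free medium with ITS supplement; on the % scale 0 is the no-effect control and ±100 the full control effect.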 The settings on record: SW-13 ACC cells viability, CellTiter-Glo, 48 h; activity (max response): active compounds read low. In a few lines: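 SW-13 cells in ITS-supplemented serum-free DMEM were plated overnight, then exposed for 48 h at 37C to compound titrations (up to 46 uM final). Viability was read by CellTiter-Glo luminescence; four-parameter logistic fits gave IC50 and efficacy.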
In general terms: In qHTS, concentration-response curves come from the screen itself.

Assay [10] is described as follows: Cellular viability qHTS for adrenocortical cancer (ACC) cell line NCI-H295R (AID 1963990).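 Further: 0% = DMSO only wells and -100% = full killing with cytotoxic reference compound; nearly all actives have a fitted effect of over 60% in size.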 In a few lines:
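Luminescent ATP read-out (CellTiter-Glo, 20 min RT) after 48 h drug exposure of NCI-H295R cells; a titration up to 46 uM final. Data normalized to doxorubicin (100% inhibition) and DMSO (0%); 4-parameter fit gives IC50, max response.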

Inconclusive results are not listed. Values without a mark were called inactive. Active and inactive are the calls of the source. The call rests on the fitted dose curve; in most records, active means well fitted curve in the direction sought with a large enough effect; inconclusive means small, poorly fitted or top-dose-only effect, or another doubt; inactive means no such curve, though single readings can be large; an effect the other way counts as inactive or inconclusive.

Consider `COc1ccc2ccc(=O)oc2c1CC=C(C)C`, for which the Potency result in assay [1], in assay [2], in assay [3] and in [4] was “inactive” each time.

Consider `O=C1NCCc2[nH]c(-c3ccncc3)cc21`, for which the Potency in assay [1] is 18.7 µM (active); in [2] it was 20.9 µM (active); in [3], 18.7 µM (active); in assay [5], 14.8 µM (active); in assay [6], 14.8 µM (active); in assay [4] it was 13.2 µM (active). The Potency in assay [7] is 13.2 µM (active); in assay [8], 14.8 µM (active); in [9], 7.94 µM (active).

As for `Cc1nc(NC(=O)N2CCC[C@@H]2C(N)=O)sc1-c1ccnc(C(C)(C)C(F)(F)F)c1`, the Potency is 2.96 µM (active) in assay [1]; 2.64 µM (active) in [2]; 2.64 µM (active) in assay [3]; 5.9 µM (active) in assay [5]; 3.32 µM (active) in assay [6]; 1.48 µM (active) in assay [4]. In assay [8], the Potency is 2.96 µM (active).

Regarding `C[C@H](NC(=O)C(C#N)=Cc1cccc(Br)n1)c1ccccc1`, the Potency is 2.64 µM (active) in assay [1]; 3.32 µM (active) in assay [2]; 1.87 µM (active) in assay [3]; 2.35 µM (active) in assay [5]; 2.35 µM (active) in assay [6]; 1.32 µM (active) in assay [4]. The Potency is 0.935 µM (active) in assay [7] and 1.32 µM (active) in assay [8].

With `CNC[C@@H](O)[C@@H](O)[C@H](O)[C@H](O)CO`, the Potency result in [1], in [2], in assay [5] and in assay [6] was “inactive” throughout. In addition, the Potency in assay [3] is 0.526 µM (active).

With `COc1cc(N2CCN(C)CC2)ccc1Nc1nc(N)c(C(=O)c2c(Cl)cccc2Cl)s1`, the Potency result in assay [1], in assay [2] and in assay [3] was “inactive” in each case. Also, the Potency in assay [7] and in assay [8] was 20.9 µM (active) in each case.

As for `NC(=O)C1CCCc2c1[nH]c1ccc(Cl)cc21` (stereo unspecified), the Potency in [1] is 8.33 µM (active); in assay [2], 8.33 µM (active); in assay [3], 5.9 µM (active); in assay [4], 2.35 µM (active); in assay [7], 5.26 µM (active); in assay [8], 4.18 µM (active). In assay [9], the activity (max response) is -13.4%. Further, the Potency result in [10] was “inactive”.
